Most compounds without a hit are left out; they make up all but 6.3% or so of the library.
RORgamma inh: inhibitors of mouse ROR gamma transcriptional activity. P51450. Drosophila S2 Gal4-RORgamma UAS-luciferase reporter, 20 h. Potency, µM (highest dose often 53.6 µM), for inactives: top-dose activity change, negative = inhibition, most hits filed as inhibitors. 310,000 tested, 5.4% active; further: on the % scale 0 is the no-effect control and ±100 the full control effect; nearly all actives have a fitted effect of over 60% in size
Target sequence (P51450 whole entry, looked up, the tested form may be a part): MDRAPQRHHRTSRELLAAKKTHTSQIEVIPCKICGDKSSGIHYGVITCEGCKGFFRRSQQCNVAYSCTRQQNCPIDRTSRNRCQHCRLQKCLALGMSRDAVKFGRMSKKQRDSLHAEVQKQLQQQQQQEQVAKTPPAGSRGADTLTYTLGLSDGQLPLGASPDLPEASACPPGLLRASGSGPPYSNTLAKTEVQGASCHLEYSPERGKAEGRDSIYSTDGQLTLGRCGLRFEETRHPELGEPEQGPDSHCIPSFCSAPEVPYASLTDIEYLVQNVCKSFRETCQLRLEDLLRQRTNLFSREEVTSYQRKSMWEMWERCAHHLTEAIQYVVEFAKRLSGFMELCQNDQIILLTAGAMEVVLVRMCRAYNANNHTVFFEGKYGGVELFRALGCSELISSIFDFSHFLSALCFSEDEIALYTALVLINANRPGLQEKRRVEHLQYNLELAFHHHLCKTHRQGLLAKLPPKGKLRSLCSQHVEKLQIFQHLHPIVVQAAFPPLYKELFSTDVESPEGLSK
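Drosophila S2 cells stably expressing Gal4-DBD/mouse RORγ fusion under metallothionein promoter plus UAS-luciferase; compound 1 h, then 700 uM CuSO4 induction for 20 h at ambient temperature; inhibition read as reduced luminescence.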
HepG2 viability: counter-screen for TGF-b inhibitors: cytotoxicity in HepG2 cells | HepG2 CAGA-GFP viability, ATP luminescence, 18 h | AID 588856 | 410,000 tested, 0.76% active | Potency, µM (doses to about 46.1 µM), inactives show at the highest dose activity change, negative = cytotoxicity, hits mostly cytotoxic
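CellTiter-Glo luminescence gave cytotoxicity after 18 hours at 37 degrees C. The cells were HepG2 CAGA-GFP in 1% FBS DMEM, stimulated with 500 pg/mL TGF-beta after compound addition. %Activity was normalised to no-cell wells (complete cell-killing) and DMSO (no toxicity), and curves were fitted and classified.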
ATXN2 expr inh: ATXN2 expression inhibition; HEK-293 ATXN2-luciferase reporter, luminescence, 24 h; AID 1745845; Potency, µM (titrated, usually from 57 µM), without a hit: at the highest dose activity change, negative = inhibition, hits mostly inhibitors; 360,000 tested, 0.72% active; further: on the % scale 0 is the no-effect control and ±100 the full control effect; nearly all actives have a fitted effect of over 55% in size
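qHTS (up to 57 uM final) was run with 24 h compound exposure of reporter cells at 37 °C. Each well was multiplexed: SteadyGlo luminescence measured ATXN2-luciferase expression after a fluorogenic Gly-Phe-AFC viability readout (25 uM final).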
VP16 counter: Gal4-VP16 reporter inhibition counter-screen; 310,000 tested, 3.5% active; Drosophila S2 Gal4-VP16 UAS-luciferase, luminescence, 20 h; Potency, µM (highest dose often 53.6 µM), for the others: top-dose activity, negative = inhibition, hits mostly inhibitors;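 further: Gal4-VP16 expression switched on by copper sulfate through the metallothionein promoter; on the % scale 0 is the no-effect control and ±100 the full control effect; nearly all actives have a fitted effect of over 50% in size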
S2 tox: cell viability loss in ATXN counter-screen; AID 651635; S2 cells (HEK-293 line with an ATXN2-luciferase reporter) viability, CellTiter-Fluor protease fluorescence, 24 h; Potency, µM (titrated, usually from 56.7 µM), hits mostly cytotoxic; 400,000 tested, 0.49% active; further: nearly all actives have a fitted effect of over 40% in size
TGFb SMAD3 inh: TGF-b pathway inhibition; HepG2 CAGA-GFP TGF-b/SMAD3 reporter, GFP fluorescence, 18 h; TGF-beta stimulated, 500 pg/mL final; Potency, µM (series often up to 46.1 µM), for inactives: at the highest dose activity, negative = inhibition, most hits filed as inhibitors; 410,000 tested, 1.2% active; further: on the % scale 0 is the no-effect control and ±100 the full control effect; nearly all actives have a fitted effect of over 65% in size
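HEPG2 CAGA-GFP reporter cells (1000/well, DMEM with 1% FBS) received compounds, then recombinant TGF-beta at 500 pg/mL final for 18 hours at 37 degrees C. Per-cell GFP summed per well was normalised to unstimulated and stimulated DMSO controls before curve fitting.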
* = called active by the depositor. The call rests on the fitted dose curve; in most records, active means well fitted curve in the direction sought with a large enough effect; inconclusive means small, poorly fitted or top-dose-only effect, or another doubt; inactive means no such curve, though single readings can be large; an effect the other way counts as inactive or inconclusive. Potency means the concentration at half of the fitted maximal effect.

What do the screens show for `CCC1OC(=O)C[C@@H](O)[C@H](C)[C@@H](OC2OC(C)CC(N(C)C)C2O)[C@@H](CC=O)C[C@@H](C)C(=O)/C=C/[C@]2(C)OC2C1C` (some centres not stated)?
RORgamma inh: 4%; VP16 counter: -19%

Results for O=C1c2[nH]nc(-c3ccccc3O)c2C(c2cccc(OCc3ccccc3)c2)N1CCO (configuration not stated) ?
HepG2 viability: -4%; TGFb SMAD3 inh: -6%

How did O=C(/C=C/c1ccc(OC2CSC2)cc1)c1ccccc1 do in these assays?
RORgamma inh: -11%; HepG2 viability: 6.3µM*; ATXN2 expr inh: inconclusive; VP16 counter: -11%; S2 tox: inconclusive; TGFb SMAD3 inh: inconclusive

What do the screens show for `Cc1ccccc1Cn1c(C)c(C(=O)N(C)Cc2ccc(F)cc2)sc1=O`?
HepG2 viability: -5%; ATXN2 expr inh: -12%; S2 tox: inactive; TGFb SMAD3 inh: -28%

Results for CC1(C)C=Cc2c(c3c(c4c(=O)c(-c5ccc(O)cc5)coc24)OC(C)(C)CC3)O1 ?
RORgamma inh: -44%; HepG2 viability: -83%; ATXN2 expr inh: inconclusive; VP16 counter: -5%; TGFb SMAD3 inh: 14µM*

What do the screens show for `O=C(CNC1=NCCS1)c1c[nH]c2ccccc12`?
HepG2 viability: -12%; TGFb SMAD3 inh: -2%

Results for O=C1/C(=C/N(C(=O)c2ccco2)c2ccc(Br)cc2)Sc2ccccc21 ?
RORgamma inh: 35µM*; HepG2 viability: -54%; ATXN2 expr inh: -7%; VP16 counter: 13µM*; S2 tox: inconclusive; TGFb SMAD3 inh: -11%

How did COc1ccccc1-c1nnc(NC(=O)CCS(=O)(=O)c2ccc(F)cc2)o1 do in these assays?
HepG2 viability: -41%; S2 tox: inconclusive; TGFb SMAD3 inh: inconclusive

How did COc1ccc(-c2nc(-c3ccccc3)c(-c3ccc(O)cc3)[nH]2)cc1 do in these assays?
HepG2 viability: -51%; TGFb SMAD3 inh: inconclusive

Results for COc1cc(C(=O)Oc2ccc3ccc(O)cc3c2)cc(OC)c1OC ?
RORgamma inh: inconclusive; HepG2 viability: 22µM*; VP16 counter: 0%; S2 tox: inactive; TGFb SMAD3 inh: inconclusive

Results for Cc1cc2c([nH]c3ccccc32)c(C)n1 ?
RORgamma inh: 1µM*; HepG2 viability: -12%; ATXN2 expr inh: -22%; VP16 counter: -16%; S2 tox: inactive; TGFb SMAD3 inh: -5%

What do the screens show for `Cc1nnc(SCc2ccccc2Cl)c2cc3occc3n12`?
HepG2 viability: -56%; TGFb SMAD3 inh: inconclusive

How did O=C(O)c1ccc(NCc2cccnc2)cc1 do in these assays?
RORgamma inh: 0%; HepG2 viability: 4µM*; ATXN2 expr inh: 8%; VP16 counter: -6%; S2 tox: inactive; TGFb SMAD3 inh: 1%

How did COc1cccc(/C(O)=C/c2nc3ccc(C(=O)NCCc4cccc(C)c4)cc3[nH]c2=O)c1 do in these assays?
RORgamma inh: 20%; HepG2 viability: -47%; ATXN2 expr inh: -5%; VP16 counter: inconclusive; S2 tox: inactive; TGFb SMAD3 inh: 80%

Results for COc1ccc(-n2c(C)nc3cc(C(=O)N4CCOCC4)ccc32)cc1 ?
RORgamma inh: 2µM*; HepG2 viability: 9%; ATXN2 expr inh: 3%; VP16 counter: -7%; S2 tox: inactive; TGFb SMAD3 inh: 40%

What do the screens show for `CC(=O)c1ccc(Nc2nc(C(N)Cc3ccc(C(F)(F)F)cc3)cs2)cc1` (configuration not stated)?
HepG2 viability: -94%; ATXN2 expr inh: 0%; S2 tox: inactive; TGFb SMAD3 inh: inconclusive

How did Cc1cc(C(F)(F)F)nn1CC(=O)NNC(=S)NCC(C)C do in these assays?
RORgamma inh: 7.1µM*; HepG2 viability: -1%; ATXN2 expr inh: 1%; VP16 counter: -20%; S2 tox: inconclusive; TGFb SMAD3 inh: 12%

How did CCOc1ccc2nc(NC(=O)CSC3=NCCS3)sc2c1 do in these assays?
RORgamma inh: 14µM*; HepG2 viability: -21%; ATXN2 expr inh: 4%; VP16 counter: -18%; S2 tox: inactive; TGFb SMAD3 inh: -1%

Results for CCOC(=O)c1c(NC(=S)Nc2ccc(Cl)cc2)sc(C)c1C ?
RORgamma inh: -16%; HepG2 viability: -49%; ATXN2 expr inh: 5%; VP16 counter: -13%; S2 tox: inactive; TGFb SMAD3 inh: -1%

What do the screens show for `CS(=O)(=O)c1ccc(C(=O)OCC(=O)N2CCCC2)cc1[N+](=O)[O-]`?
HepG2 viability: -102%; TGFb SMAD3 inh: 11µM*

How did CCC1=NN(C(=O)c2ccccc2Br)C(O)(c2ccc(Br)cc2)C1 (configuration not stated) do in these assays?
RORgamma inh: 8.9µM*; HepG2 viability: 3%; VP16 counter: inconclusive; S2 tox: inactive; TGFb SMAD3 inh: -9%

What do the screens show for `CC(=O)NC12CC3CC(C1)CC(C(=O)OCC(=O)c1ccc4c(c1)OCCO4)(C3)C2`?
RORgamma inh: 14µM*; HepG2 viability: -1%; ATXN2 expr inh: 58%; VP16 counter: inconclusive; S2 tox: inconclusive; TGFb SMAD3 inh: -2%

Results for Cc1ccc(OCC(=O)NNC(=O)c2cc(S(=O)(=O)N(C)C)ccc2N2CCCC2)cc1 ?
HepG2 viability: 0%; S2 tox: inactive; TGFb SMAD3 inh: 3%

What do the screens show for `Cc1[nH]c2ccccc2c1/C=C/c1nccc2ccccc12`?
HepG2 viability: -52%; TGFb SMAD3 inh: -17%

How did O=S(=O)(Nc1ccc(-c2ccc(N3CCCC3)nn2)cc1)c1ccc(OC(F)(F)F)cc1 do in these assays?
HepG2 viability: -36%; ATXN2 expr inh: 6%; S2 tox: inactive; TGFb SMAD3 inh: inconclusive

Results for COC(=O)c1cccc(NC(=O)c2nsc3ccccc23)c1 ?
HepG2 viability: -47%

Results for CS(=O)(=O)c1cnc2c(-c3ccsc3)cnn2c1N ?
RORgamma inh: inconclusive; HepG2 viability: -75%; ATXN2 expr inh: 30%; VP16 counter: -15%; TGFb SMAD3 inh: -9%
